Source: PubChem
Only some compounds are listed: those with a hit (about 6.3% of all), similar ones and a draw of the others.
NADH enzymes: inhibitors of PK/LDH coupling enzymes, profiling panel, artefact control, biochemical, MLSMR library. coupled PK/LDH NADH assays, four targets. IC50, µM (highest dose often 10 µM), without a hit: top-dose inhibition. actives 0.02% (n = 65,000). AID 774, 2007;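 active = single-dose screening hits from any of four coupled enzyme assays that gave an IC50 when retested across doses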;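 note: the DPM-DC format reads NADH fluorescence rather than 340 nm absorbance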
Spn MK inh: S. pneumoniae MK inhibitors, primary screen, biochemical, PK/LDH-coupled NADH absorbance. mevalonate kinase [Streptococcus pneumoniae D39]. purified MK, PK/LDH-coupled NADH absorbance 340 nm. inhibition, % at 10 µM. actives 0.48% (n = 65,000). AID 555, 2006;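 active = ranked among the strongest by inhibition in the single 10 µM screen, a fixed top-ranked set picked for dose follow-up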
Abs 340nm: compound light absorbance at 340 nm, profiling panel, artefact control, biochemical, MLSMR library, data from PS, PMK, MK assays; compound absorbance at 340 nm, fold over control; fold change at 10 µM; 65,000 tested, under 10 active;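 active = at 10 µM dose, initial 340 nm absorbance at least 2 fold that of control wells; inactive = change under 2 fold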;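 note: initial absorbance extrapolated from kinetic A340 decline of NADH oxidation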
DPM-DC inhibit: S. pneumoniae DPM-DC inhibitors, primary screen, biochemical, PK/LDH-coupled NADH fluorescence; diphosphomevalonate decarboxylase (Streptococcus pneumoniae D39); purified DPM-DC; calls only at 10 µM; actives 0.49% (n = 65,000); AID 556, 2006;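 active = the 320 compounds with the highest percent inhibition in the single-dose primary screen, excluding strongly autofluorescent ones, cut at about 32% in these data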;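 note: kinetic rate of NADH fluorescence loss reporting ADP formed by the decarboxylase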
Autofluor 339: intrinsic fluorescence of library compounds, ex339/em460 – biochemical, MLSMR library, data from DPM-DC assay, artefact control, profiling panel; fluorescence fold increase at 10 µM; AID 709, 2007; actives 5.5% (n = 65,000); compound autofluorescence, ex339/em460 nm, NADH buffer; active compounds read high; 1 = no-compound wells, NADH background;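 active = at 10 µM, mean starting fluorescence two-fold or more over control wells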;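 note: signal is the first read of a kinetic run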
Spn PMK inh: S. pneumoniae PMK inhibitors, primary screen, biochemical, mevalonate pathway, pilot trial included. actives 0.49% (n = 65,000). phosphomevalonate kinase (Streptococcus pneumoniae D39). inhibition, % at 10 µM. purified PMK, PK/LDH-coupled NADH absorbance 340 nm;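 active = top-ranked compounds by inhibition in the single 10 µM screen, taking a fixed number of the strongest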;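 note: 0% = full reaction with DMSO carrier and 100% = background rate without enzyme reaction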
The depositor's hits bear a star; i = inactive; . = no result shown; + = active, no number.

SMILES | NADH enzymes | Spn MK inh | Abs 340nm | DPM-DC inhibit | Autofluor 339 | Spn PMK inh
COc1ccc(OC)c2[nH]c(=O)c(CCNC(=O)C3CCCCC3)cc12 | 5.0% | 0.0 | 1.04 | i | 1.28 | 13.0
CCCc1cc(N2CCCC2)n2nc(C)c(-c3ccccc3)c2n1 | 4.0% | 10.0 | 1.01 | i | 2.88* | 0.0
CC(C)OC(=O)CC(=O)c1sc2nc3c(cc2c1N)CN(C)CC3 | 12.0% | 4.0 | 1.06 | . | 4.84* | 19.0
COc1ccc(C2C=C(c3ccc(C)cc3)Nc3ncnn32)cc1 (configuration not stated) | 5.0% | 2.0 | 1.05 | . | 2.35* | 7.0
Cc1cc(Nc2cccc(F)c2)nc(-c2ccccc2O)n1 | 4.0% | 6.0 | 1.06 | i | 1.33 | 5.0
COC(=O)CC1SC(=O)NC1=Nc1ccccc1 (configuration not stated) | 39.0% | 7.0 | 1.01 | + | 1.73 | 11.0
Cn1ccnc1SCC(=O)NC12CC3CC(CC(C3)C1)C2 | 6.0% | 10.0 | 1.03 | i | 1.08 | 9.0
O=C(O)c1cc(NCc2c(F)cccc2Cl)ccc1N1CCOCC1 | 6.0% | 5.0 | 1.01 | i | 1.9 | 4.0
O=C(NCCn1ccc2ccccc21)c1ccc2c(c1)OCO2 | 6.0% | 5.0 | 1.05 | . | 2.13* | 6.0
O=C(CSc1nc2ccccc2n1-c1ccccc1)NCC1CCCO1 (configuration not stated) | 7.0% | 7.0 | 1.05 | i | 1.13 | 3.0
COc1ccccc1COCC(O)CNCC1(N2CCCCC2)CCCCC1 (configuration not stated) | 19.0% | 41.0* | 1.06 | i | 1.12 | 16.0
COc1ccc(-c2cc(C(F)(F)F)nc(NC3CCCC3)n2)cc1OC | 2.0% | 6.0 | 1.09 | i | 1.56 | 0.0
COc1ccc(C)cc1NC(=O)c1cc2cc3ccc(C)cc3nc2o1 | 8.0% | 4.0 | 1.05 | . | 3.99* | 11.0
CCCC(=O)Nc1nc2ccc(OCC)cc2s1 | 6.0% | 1.0 | 1.01 | i | 1.09 | 17.0
CCCCCCn1c(C(C)NC(=O)c2ccco2)nc2ccccc21 (configuration not stated) | 8.0% | 6.0 | 1.04 | i | 1.32 | 5.0
O=C(O)[C@@H](c1ccccc1)N1Cc2ccccc2C1=O | 27.0% | 72.0* | 1.08 | i | 1.09 | 7.0
CCCCC(=O)Nc1ccc(C(N)=O)cc1 | 17.0% | 6.0 | 0.99 | + | 1.07 | 0.0
COc1ccc(S(=O)(=O)N2CCN(C(=O)COc3ccc4c(C)cc(=O)oc4c3)CC2)cc1 | 10.0% | 6.0 | 1.07 | i | 2.56* | 7.0
CCn1c(COc2ccc(C)cc2)nnc1SCC(=O)Nc1ccc2c(c1)OCCO2 | 3.0% | 3.0 | 1.01 | i | 2.02* | 5.0
CCc1ccccc1NC(=O)CSc1nnc([C@@H]2CCCN2C(=O)OC(C)(C)C)o1 | 6.0% | 7.0 | 1.01 | i | 1.1 | 11.0
CC(=O)Nc1cccc(NC(=O)c2c(-c3ccccc3Cl)noc2C)c1 | 4.0% | 7.0 | 1.04 | i | 1.03 | 4.0
N#C/C(C(=O)c1ccccc1)=C1/CCCCCN1 | 7.0% | 5.0 | 1.11 | i | 1.06 | 16.0
CC1(C)Cc2c(c(N3CCOCC3)nc3sc(-c4ccc(C(=O)O)o4)c(N)c23)CO1 | 8.0% | 7.0 | 1.26 | . | 3.84* | 9.0
N#Cc1nc(-c2ccc(F)cc2)oc1NCc1cccc2c1OCO2 | 3.0% | 10.0 | 1.05 | i | 1.67 | 0.0
COc1cc(C(=O)Nc2ccc3c(c2)OCO3)ccc1-n1cnnn1 | 19.0% | 14.0 | 1.03 | + | 1.25 | 12.0
CN(C)c1ccc(-n2cc3c(=O)n(C)c(=O)n(C)c3c2)cc1 | 7.0% | 4.0 | 1.1 | i | 1.9 | 5.0
CCOC(=O)c1nc(N2CCN(C(=O)OCC)CC2)c2c3c(sc2n1)CCCC3 | 6.0% | 0.0 | 1.07 | . | 3.69* | 12.0
Cc1nc2cc(-c3cccc(F)c3)nn2c(N2CCOCC2)c1C | 9.0% | 0.0 | 1.04 | i | 1.28 | 23.0
CC(C)(C)C1CCc2[nH]c3ccccc3c(=O)c2C1 (configuration not stated) | 0.0% | 0.0 | 1.09 | i | 1.16 | 0.0
